Compound activity (PubChem BioAssay)
An excerpt weighted towards active compounds, which were near 1.9% of everything screened.
S1P1 ag-PAM: S1P1 (human) agonism or agonism potentiation; P21453; S1P1 CRE-bla cells, forskolin, beta-lactamase FRET, potentiator mode; S1P1 agonist co-added at EC20, 2 nM; 100% = saturating reference agonist, 0% = basal; activation, % at 9.5 µM; actives 0.57% (n = 56,000); AID 449;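 active = activation above a cutoff set at the mean activation of all tested compounds plus 3 SD, cut at about 54% in these data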;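 also: forskolin at 4 µM as EC80 and the EC20 agonist is SEW2871; 100% = SEW2871 at its EC100 plus forskolin at EC80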
BAP1 block: inhibitors of human BAP1 deubiquitinase | Q92560 | recombinant BAP1, Ub-AMC hydrolysis fluorescence kinetic; hits give low values | actives 0.48% (n = 72,000) | AID 436 | activity remaining (% of control), % at 20 µM;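 active = activity remaining at or below 50% of control, provided the compound also passes the data quality filters; inactive = the rest, including low values that fail the filters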;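 also: 100% = DMSO wells rate and 0% = substrate alone blank rate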
Her2 expr inh: Her2 kinase expression inhibition; P04626; SKBR-3 HER2 protein level, AlphaScreen, 18-24 h; hits give low values; HER2 level % of control, % at 10 µM; actives 0.69% (n = 65,000);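 active = HER2 level under 5% of the carrier-only control; inconclusive = no clear call, values can overlap the other calls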;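 also: 100% = DMSO carrier and 0% = 500 nM PU-H71 HSP90 inhibitor; lower value means stronger loss of Her2 protein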
SK-BR-3 tox 24h: SK-BR-3 proliferation inhibitors. SK-BR-3 viability, CellTiter-Glo ATP luminescence, 24 h; hits give low values. viability, % at 10 µM. actives 0.47% (n = 41,000). AID 847;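 active = viability at or below the median of all test compounds minus 3 SD, in both replicates if run twice, cut at about 45% in these data; inconclusive = duplicate replicates that disagree with each other; inactive = viability above that cutoff in every replicate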;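 also: 100% = median untreated cell wells and 0% = median positive control drug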
TNAP act mid DEA: activators of human TNAP at intermediate phosphate acceptor | 64,000 tested, under 10 active | activation factor at 20 µM | purified TNAP, CDP-star luminescence, 100 mM DEA, 30 min; hits give high values; scale: 0 levamisole-inhibited, 1 vehicle-only enzyme | AID 813;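 active = activation factor of at least 2 at 20 µM, relative to controls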
Target sequence (P05186 whole entry, looked up): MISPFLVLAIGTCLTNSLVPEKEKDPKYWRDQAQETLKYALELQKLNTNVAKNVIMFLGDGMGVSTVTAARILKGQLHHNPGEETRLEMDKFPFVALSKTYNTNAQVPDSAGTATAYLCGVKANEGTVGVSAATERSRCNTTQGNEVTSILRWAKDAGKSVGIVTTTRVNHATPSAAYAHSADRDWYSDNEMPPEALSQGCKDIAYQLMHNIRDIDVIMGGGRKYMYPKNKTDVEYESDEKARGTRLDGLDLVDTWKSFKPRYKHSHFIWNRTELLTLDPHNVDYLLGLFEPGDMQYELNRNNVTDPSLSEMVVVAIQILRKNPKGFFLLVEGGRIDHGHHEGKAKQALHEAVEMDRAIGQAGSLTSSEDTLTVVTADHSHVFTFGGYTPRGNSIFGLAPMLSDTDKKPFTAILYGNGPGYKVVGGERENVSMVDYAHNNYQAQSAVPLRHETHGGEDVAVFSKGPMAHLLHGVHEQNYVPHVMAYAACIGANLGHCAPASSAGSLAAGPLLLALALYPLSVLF
Hsp90 inh: displaces geldanamycin probe from tumor Hsp90 | inhibition, % at 30 µM | actives 0.35% (n = 64,000) | P07900 | NCI-N417 lysate Hsp90, Cy3B-geldanamycin FP displacement;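 active = inhibition above 50%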;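 also: 0% = tracer plus lysate wells and 100% = tracer alone without lysate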
Active calls of the source: *.

What do the screens show for `CCOc1ccc(S(=O)(=O)N2CCSC2c2ccc(Cl)cc2)cc1` (stereo unspecified)?
BAP1 block: 95

How did CC(C)COC(=O)N1CC(O)CC1C(=O)O (stereo unspecified) do in these assays?
S1P1 ag-PAM: 1; BAP1 block: 94; Her2 expr inh: -14*; SK-BR-3 tox 24h: 95; TNAP act mid DEA: 1; Hsp90 inh: -4

How did CCCCCNC(=O)C(C#N)c1nc2ccccc2nc1N1CCCC1 (stereo unspecified) do in these assays?
S1P1 ag-PAM: 28; BAP1 block: 61; Her2 expr inh: -23*; SK-BR-3 tox 24h: 74; TNAP act mid DEA: 0.8; Hsp90 inh: -1

Results for CCC(NC(=O)Nc1nnc(C(F)(F)F)s1)(C(F)(F)F)C(F)(F)F ?
S1P1 ag-PAM: 112*; BAP1 block: 107; Her2 expr inh: 14; SK-BR-3 tox 24h: 101; TNAP act mid DEA: 0.9; Hsp90 inh: -2

Results for c1ccc2[nH]c(SCc3ccc(-c4nnco4)cc3)nc2c1 ?
S1P1 ag-PAM: 0; BAP1 block: 126; Her2 expr inh: 80; TNAP act mid DEA: 0.9; Hsp90 inh: 94*

Results for COc1ccc(-c2cc(C(F)(F)F)n3nc(C(=O)O)nc3n2)cc1 ?
S1P1 ag-PAM: -10; BAP1 block: 132; Her2 expr inh: 169; SK-BR-3 tox 24h: 87; TNAP act mid DEA: 0.9; Hsp90 inh: -1

Results for O=C(O)c1cc(O)c2c(c1)C(=O)c1cccc(O)c1C2=O ?
S1P1 ag-PAM: -5; BAP1 block: 49; Her2 expr inh: 115; SK-BR-3 tox 24h: 116; TNAP act mid DEA: 0.7; Hsp90 inh: 139*

What do the screens show for `CC(=O)c1sc(NC(=O)C2(F)C(F)(F)C(F)(F)C(F)(F)C(F)(F)C2(F)F)nc1C`?
S1P1 ag-PAM: 111*; BAP1 block: 83; Her2 expr inh: 48; SK-BR-3 tox 24h: 114; TNAP act mid DEA: 1; Hsp90 inh: -16

What do the screens show for `OCCN1CCN(CCCN2c3ccccc3Sc3ccc(C(F)(F)F)cc32)CC1`?
S1P1 ag-PAM: 9; BAP1 block: 139; Her2 expr inh: -9.1*; SK-BR-3 tox 24h: 16*; TNAP act mid DEA: 0.8; Hsp90 inh: 0

Results for CCOc1ccc(NC(=O)CN2C(=O)C3CC=CCC3C2=O)cc1 (stereo unspecified) ?
S1P1 ag-PAM: -1; BAP1 block: 106; Her2 expr inh: 91; SK-BR-3 tox 24h: 100; TNAP act mid DEA: 0.8; Hsp90 inh: -2

What do the screens show for `CS(=O)(=O)c1ccc(N2CCOCC2)c(S(C)(=O)=O)c1`?
S1P1 ag-PAM: -10; BAP1 block: 64; Her2 expr inh: 78; SK-BR-3 tox 24h: 90; TNAP act mid DEA: 0.9; Hsp90 inh: -2

Results for C=CCSC1=N/C(=C\C=C\c2ccco2)C(=O)S1 ?
S1P1 ag-PAM: -18; BAP1 block: 61; Her2 expr inh: 2.1*; TNAP act mid DEA: 0.8; Hsp90 inh: -9

What do the screens show for `Oc1c(Cl)cc(Cl)cc1Sc1cc(Cl)cc(Cl)c1O`?
S1P1 ag-PAM: 132*; Her2 expr inh: 115; SK-BR-3 tox 24h: 88; TNAP act mid DEA: 0.7; Hsp90 inh: 24

How did CC(=O)Oc1cc2c(C(=O)NCCCN3CCOCC3)c(C)oc2c2ccccc12 do in these assays?
S1P1 ag-PAM: -1; BAP1 block: 97; Her2 expr inh: 85; SK-BR-3 tox 24h: 88; TNAP act mid DEA: 0.9; Hsp90 inh: 94*

What do the screens show for `CCCCCCCCCCCCCCCCOCC(COCC(F)(F)F)OP(=O)(O)OCO` (stereo unspecified)?
BAP1 block: 1.4*; Hsp90 inh: -3

Results for CC(C)(CC(=O)N1CCN(c2ccc(Cl)cc2)CC1)CC1=NS(=O)(=O)c2ccccc2N1 ?
S1P1 ag-PAM: 63*; BAP1 block: 53; Her2 expr inh: 96; TNAP act mid DEA: 1; Hsp90 inh: -10

Results for CC(C)(C)NC(=O)CSc1nc(O)cc(=O)n1-c1ccccc1F ?
Her2 expr inh: 83; SK-BR-3 tox 24h: 98; TNAP act mid DEA: 1

Results for O=C(COc1ccc(Cl)cc1Cl)NC1CCSC1=O (stereo unspecified) ?
S1P1 ag-PAM: 0; BAP1 block: 114; Her2 expr inh: 74; SK-BR-3 tox 24h: 74; TNAP act mid DEA: 0.9; Hsp90 inh: -4

How did COc1ccccc1-c1cc(C(=O)Nc2ccccc2SC)no1 do in these assays?
S1P1 ag-PAM: 94*; BAP1 block: 80; Her2 expr inh: 80; SK-BR-3 tox 24h: 75; TNAP act mid DEA: 0.9; Hsp90 inh: -2
